HIV RNase H inh-1: HIV-1 RT RNase H inhibitors, primary screen, biochemical, fluorescence; Gag-Pol polyprotein (Human immunodeficiency virus type 1 group M subtype B (isolate …; RT-RNase H RNA/DNA duplex cleavage; inhibition, % at 10 µM; 65,000 tested, 1.9% active; in the data active = inhibition above about 50%
HIV RNase H inh-2: HIV-1 RT RNase H inhibitors, retest, confirmation, biochemical; AID 651, 2007; Recombinant RT RNase H, fluorescent RNA/DNA duplex cleavage; inhibition, % at 10 µM; shares compounds with HIV RNase H inh-1; 1,000 tested, 39% active; in the data active = inhibition above about 48%
* = called active by the depositor; ? = inconclusive. Many of the other results were omitted from the sample, so hits are more common in it than they were.

SMILES	HIV RNase H inh-1	others
Cc1ccc(-n2c(=O)[nH]c3c(C(N)=O)nc(CC(C)C)nc32)cc1	1
CC(C)CNS(=O)(=O)c1ccc(CCC(=O)NCc2ccco2)cc1	7
COc1ccc(-c2cn3c(C)c(C(=O)N4CCN(c5ccc(OC)cc5)CC4)sc3n2)cc1	38
O=C(CSc1nc2c([nH]c3ccccc32)c(=O)n1-c1cccc(Cl)c1)N1CCOCC1	78*	HIV RNase H inh-2=67*
Oc1ccc2ccccc2c1/C=N/n1cnnc1	-9
COc1cc(N2C(=O)NC3CC2(C)Oc2ccc(Br)cc23)cc(OC)c1OC (configuration not stated)	5
CC(C)c1ccc(O)c(N)c1	58*	HIV RNase H inh-2=-13
Cc1ccc(-c2nnc3sc(-c4ccncc4)nn23)cc1	-42
Cc1ccc(-c2cc(C(=O)NC3=NCCS3)c3cc(Br)ccc3n2)o1	95*	HIV RNase H inh-2=80*
O=C(COC(=O)C1CCCCC1)Nc1ccc(N2CCCCC2)cc1	7
c1csc(-c2nn3c(Cn4nnc5ccccc54)nnc3s2)c1	-48
COc1ccc(OC)c(CCNC(=O)CS(=O)(=O)Cc2nc(-c3ccc(C)cc3)oc2C)c1	-16
O=C(COc1ccc(Cl)cc1Cl)NC(=O)N1CCOCC1	2
CCn1cc(C(=O)OCC(=O)NCc2ccc3c(c2)OCO3)c(=O)c2ccc(C)nc21	-18
CCOc1ccc(N(CC(=O)Nc2ccc3c(c2)OCCO3)S(=O)(=O)c2c(C)noc2C)cc1	56*	HIV RNase H inh-2=12
CN1CCN(S(=O)(=O)c2ccc(NC(=O)c3ccc(Br)s3)cc2)CC1	3
COc1cccc(-n2c(SCC(N)=O)nc3c([nH]c4ccccc43)c2=O)c1	6
CC(=O)C1=C(C)Nc2ncnn2C1c1ccc(Cl)cc1 (configuration not stated)	-25
CCC(C)c1ccc(O)c(NC(=O)c2cncc(Br)c2)c1 (configuration not stated)	3
CC1(C)Cc2c(sc(NC(=O)c3ccc(Br)o3)c2C#N)CO1	-3
COc1ccccc1N=c1oc2c(OC)cccc2cc1C(=O)NCc1ccco1	70*	HIV RNase H inh-2=72*
CC(C(=O)N(C1CC1)C1(C(=O)Nc2ccccc2)CCCC1)N1C(=O)c2ccccc2C1=O (configuration not stated)	1
c1ccc(-c2nnc3sc(Cc4cccs4)nn23)cc1	0
O=C(CSc1nnc(CNc2ccc(F)cc2)o1)N1CCN(C(=O)c2ccco2)CC1	-12
Cc1cc(NC(=O)CSc2ccc3nnc(-c4cccs4)n3n2)no1	-4
SMILES	HIV RNase H inh-1	others
O=C(Cn1nc(Cc2ccncc2)c2ccccc2c1=O)N1CCc2ccccc2C1	-22
CC(=O)NC12CC3CC(C1)CC(C(=O)OCC(=O)Nc1ncc(Cl)cc1Cl)(C3)C2	7
CCN(CCCNC(=O)CN(C)S(=O)(=O)c1cccc2nsnc12)c1ccccc1	-15
CC(C)CN(C(=O)COC(=O)c1ccc2c(c1)NC(=O)CS2)C1CCS(=O)(=O)C1 (configuration not stated)	77*	HIV RNase H inh-2=79*
Cc1ccc(C)c(CN2C(=O)C(C)Oc3ccc(C)cc32)c1 (configuration not stated)	-5
CCOc1ccc(N(CC(=O)Nc2ccc(OC)cc2)S(=O)(=O)c2c(C)noc2C)cc1	-6
CC(C)c1nc(SCc2c(F)cccc2Cl)c2c(=O)n(C)c(=O)n(C)c2n1	-16
CCc1ccccc1NC(=O)CSc1nc2c(c(-c3ccco3)c1C#N)CCCC2	40
O=C(c1ccc(N2CCNCC2)cc1)c1cccnc1	-7
CCOc1c(Br)cc(C2NS(=O)(=O)N=C3CCCCCN32)cc1OC (configuration not stated)	-6
c1ccc2c(c1)[nH]c1nc(SCCN3CCOCC3)nnc12	83*	HIV RNase H inh-2=0
CCc1cc2c(=O)c(-c3nc4ccccc4[nH]3)coc2c(CN2CCCC(C)C2)c1O (configuration not stated)	6
COc1ccc(N/C=C(\C#N)c2nc3ccccc3n2C)c(OC)c1	-19
CCCS(=O)(=O)N1CCCC(C(=O)NCC2CCCO2)C1 (configuration not stated)	-22
Cc1csc(NC(=O)c2c(O)c3c(n(CC(C)C)c2=O)CCCC3)n1	64*	HIV RNase H inh-2=?
COc1ccccc1N1CCN(S(=O)(=O)c2ccc(Cl)s2)CC1	0
CCOc1cc(S(=O)(=O)NCCc2cccc(C)c2)c(OCC)cc1-n1cnnn1	-1
Cc1ccc(S(=O)(=O)N2CCSC2c2ccco2)cc1 (configuration not stated)	-48
CCOc1ccc2[nH]c(=O)c(CN(Cc3ccc(F)cc3)C(=O)c3ccco3)cc2c1	42
Cc1ccc2nc(NC(=O)CN(C)S(=O)(=O)c3cccc4nsnc34)sc2c1	51*	HIV RNase H inh-2=39
Cc1ccc2oc3c(c(=O)c2c1)C(c1cccc(Br)c1)N(Cc1ccco1)C3=O (configuration not stated)	60*	HIV RNase H inh-2=?
O=S(=O)(c1ccc2c(c1)OCCO2)N1CCC(n2nnc3cc(F)ccc32)CC1	-2
Cc1cc(NC(=O)CC(C)(C)C)nc2c1c(=O)oc1ccccc12	14
COc1ccc2cc3cc(C(=O)Nc4ccc5c(c4)OCO5)oc3nc2c1	62*	HIV RNase H inh-2=2
COc1ccc(Nc2nc(C)cc(C)c2C(N)=O)c(OC)c1	1
SMILES	HIV RNase H inh-1	others
Fc1ccc2c(c1)nnn2C1CCN(Cc2ccccc2)CC1	-11
Cc1ccnc(NC(=O)CN(C)S(=O)(=O)c2cccc3nsnc23)c1	-34
COc1cc(C2c3c(oc4ccccc4c3=O)C(=O)N2Cc2ccncc2)ccc1O (configuration not stated)	6
c1ccc(CSc2nncn2-c2ccccn2)cc1	-5
Cc1ccc(C(=O)CSc2nc3cc(S(=O)(=O)N4CCOCC4)ccc3o2)cc1	72*	HIV RNase H inh-2=23
O=S(=O)(/N=S1/CC=CCN1S(=O)(=O)c1ccccc1)c1ccccc1 (configuration not stated)	79*	HIV RNase H inh-2=60*
C=CCn1c(=S)[nH]c2ccccc2c1=O	-27
COc1cc(NC(=O)CN2C(=O)c3ccccc3S2(=O)=O)c(OC)cc1Cl	-9
Cc1ccc(CN2C(=O)/C(=C3\SC(N4CCOCC4)=NC3=O)c3cc(Br)ccc32)cc1	23
Cc1nnc(NC(=O)Oc2ccccc2)s1	-1
CSc1nc2c(c(=O)[nH]1)C(c1cccs1)C1=C(CCCC1=O)N2 (configuration not stated)	17
O=C(NC1CCCCC1)c1sc(=S)n2c1[nH]c(=O)c1ccccc12	74*	HIV RNase H inh-2=59*
CCC1(C)Cc2c(C#N)c(N)n(-c3ccccc3)c(=O)c2CO1 (configuration not stated)	-7
CCOCCCn1c(=S)[nH]c2cc3c(cc2c1=O)OCO3	-16
CCC(c1nnnn1CCC(C)C)N1CCC(C(N)=O)CC1 (configuration not stated)	-5
CC1(C)CC(=O)C2=C(C1)OC1=C(C(=O)CC(C)(C)C1)C2c1ccc(O)cc1O	56*	HIV RNase H inh-2=-8
O=C(Nc1sc2c(c1C(=O)NC1CC1)CCCCCC2)c1ccco1	29
CCOc1ccc(C2CC(=O)NC3=C2C(=O)CCC3)cc1Cl (configuration not stated)	-14
CCCCCn1c(SCCN2CCOCC2)nc2c1c(=O)[nH]c(=O)n2C	27
Cc1ccc(/C(O)=C2\C(=O)C(=O)N(CCCN(C)C)C2c2ccccn2)cc1 (configuration not stated)	-4
C=CCc1c(C)c(C#N)c2nc3ccccc3n2c1N1CCN(C)CC1	-8
COc1ccc(S(=O)(=O)NCc2ccco2)cc1-c1nnc2c3ccccc3c(C)nn12	-29
O=C(COc1ccccc1)NC(Cc1c[nH]c2ccccc12)C(=O)O (configuration not stated)	19
COc1cc2c(c(OC)c1)C(c1cccc(OC)c1OC)CC(=O)N2 (configuration not stated)	-44
COc1ccc(OC)c(NC(=O)c2cc(-c3ccc(C)cc3O)n[nH]2)c1	76*	HIV RNase H inh-2=13
O=C(CSc1nnc(-c2cccs2)n1-c1ccccc1)NCc1ccc2c(c1)OCO2	-53

Screens as filed in PubChem.
